# Bioassay records as filed in PubChem.
# SKN-1 block: suppressors of acrylamide-induced Pgst-4::GFP reporter in worms, primary screen, SKN-1 inhibitor project, whole organism, uHTS, GFP/RFP fluorescence ratio, strain VP596. C. elegans VP596 Pgst-4::GFP/RFP ratio, 24 h. inhibition, % at 21.8 µM. 360,000 compounds, 0.49% hits;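 active = interference check ratio from 0.5 to 1.5 plus GFP to RFP signal ratio inhibition reaching or exceeding a fixed threshold, cut at about 30% in these data, passing the limit was not always enough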
# Vif inh: HIV Vif self-association inhibitors, primary screen, imaging, HEK293T, single point. AID 602346, 2012. inhibition, % at 7.49 µM. 340,000 compounds, 0.35% hits. HEK293T cells, Vif self-association by quenched fluorescence, 24 h; in the data active = inhibition above about 50%, passing the limit was not always enough; inconclusive = no clear call, values can overlap the other calls; inactive = below about 31%
# NadD block: inhibitors of S. aureus NadD, primary screen, biochemical, colorimetric, uHTS; Nicotinate-nucleotide adenylyltransferase NadD (Staphylococcus aureus N315); inhibition, % at 20 µM; purified NadD enzyme, colorimetric absorbance read-out; 360,000 compounds, 0.78% hits; in the data active = inhibition above about 26%
# NR3A LBD binder: binders of NR3A ligand-binding domain, primary screen, biophysical, differential scanning fluorimetry, uHTS; Glutamate receptor ionotropic, NMDA 3A (GRIN3A) ligand-binding domain; NR3A LBD differential scanning fluorimetry, Tm shift; 0% = protein alone, 100% = glycine-bound protein; Tm shift relative to glycine control, % at 25 µM; 340,000 compounds, 2.5% hits;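 active = melting temperature shift of at least 10% of the positive control shift, at one fixed dose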
# SMARCA2 act: SMARCA2 (BRM) function activators, primary screen, cell-based, luminescence, high throughput; 370,000 compounds, 1% hits; AID 652017, 2013; activation, % at 9.1 µM; MG213 cells, MMTV-luciferase reporter, dexamethasone, overnight; in the data active = activation above about 7.8%;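 also: 0% = vehicle wells and 100% = reference activator wells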
# esBAF inh: Bmi1 luciferase reporter increase in mESCs, primary screen, esBAF inhibitor project, mouse ES cells, Bmi1 luciferase knock-in, single point; reporter increase, % at 12.5 µM; 350,000 compounds, 2% hits; 24 h; 100% = twice the neutral-well signal; in the data active = activation above about 40%; inconclusive = no clear call, values can overlap the other calls;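 also: 0% = median of the plate's neutral control wells and 100% = double that signal; a rise in the Bmi1 reporter signal indicates esBAF inhibition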
# Numbers without * were called inactive; ? = inconclusive; / = no result shown. Rows were chosen to be rich in hits. Some 5.2% of all compounds tested hit in one or more screens of this group.
SMILES,SKN-1 block,Vif inh,NadD block,NR3A LBD binder,SMARCA2 act,esBAF inh
Cc1nccc2oc(=O)c(NC(=O)c3ccc(Cl)cc3)cc12,6,-1,2,2,7,30
Cc1ccc(C(=O)N2[C@@H]3CN(C)C(=O)[C@@]2(Cc2ccccc2)[C@H]2C(=O)N(Cc4ccccc4)C(=O)[C@@H]32)cc1,3,1,2,17*,2,-2
C[C@H](CO)N1C[C@H](C)[C@H](CN(C)C(=O)Nc2ccc3c(c2)OCO3)Oc2ccc(NC(=O)C3CCCCC3)cc2CC1=O,/,/,/,/,/,-3
Cc1cc(Cl)c2oc(C(=O)N(C)C3CCOC3)c(C)c2c1 (centres undefined),-16,-9,-8,2,2,42*
C[C@@H]1CN([C@H](C)CO)C(=O)c2cc(NS(C)(=O)=O)ccc2O[C@H]1CN(C)Cc1ccc(Oc2ccccc2)cc1,/,/,/,/,/,-1
CCN(CCNc1ccc(Cl)cc1[N+](=O)[O-])C(=O)c1cc([N+](=O)[O-])c(N(C)C)cc1OC,5,15,2,16*,-1,/
Cc1cccc(/C=N/NC(=O)c2ccc(NC(=O)c3cccc(Cl)c3)cc2)n1,-12,?,3,15*,3,3
CCC(NC(=O)c1cc(COc2c(F)cccc2F)on1)c1ccncc1 (centres undefined),9,-4,0,-11,/,9
COc1ccccc1C(=O)N1C[C@H]2[C@@H](c3ccccc31)[C@H](CO)N2C(=O)C1CCOCC1,/,/,/,/,/,1
O=C(Nc1ccc(Cl)cc1)C1=Cc2cc(Cl)ccc2OC1,13,0,-10,26*,0,/
O=C(Nc1cccc(NC(=O)c2c(F)cccc2F)n1)c1c(F)cccc1F,-1,-12,-1,-11,-4,-4
O=C(Nc1ccc2ncccc2c1)Nc1ccc2ncccc2c1,6,0,0,33*,-1,?
O=[N+]([O-])c1cccc(N/N=C/c2ccc(N3CCOCC3)cc2)c1,-9,-4,-2,22*,2,66*
Cc1ccnc(NC(=O)CCC(=O)N(CC(=O)NCC2CCCO2)Cc2ccc(F)cc2)c1 (centres undefined),23,-6,-3,11*,1,-8
COc1ccc(Cc2c(-c3ccc(C)cc3)nc3ccc(Cl)cn23)c(C)c1,10,19,2,/,0,65*
O=C(CN1C(=O)NC2(CCCC2)C1=O)N1CCN(S(=O)(=O)c2ccccc2F)CC1,24,-2,0,13*,0,/
O=C(Nc1ccc(-c2noc(COc3ccccc3Cl)n2)cc1)c1ccco1,-1,-22,-1,13*,3,34
O=C(Nc1ccccc1)c1ccccc1O,-6,-14,-4,-14,8,51*
COc1ccc(/C=N/NC(=O)c2ccncc2)cc1CN1CCOCC1,2,-4,-7,12*,-3,-2
O=C(O)c1cc(-c2ccc(/C=C3/SC(=S)N(Cc4ccccc4)C3=O)o2)ccc1Cl,12,6,20,2,-4,54*
O=C(O)c1ccc(-n2ncc3c2/C(=C\c2cccc([N+](=O)[O-])c2)CC3)cc1,-11,-11,14,6,-2,92*
O=C1CC(c2ccccc2)c2cc(O)ccc2O1 (centres undefined),-2,-1,1,1,-1,8
COc1ccc(CN(C)C[C@H]2OCCCC[C@@H](C)Oc3ccc(NC(=O)Nc4ccc(OC)cc4)cc3C(=O)N([C@@H](C)CO)C[C@H]2C)cc1,/,/,/,/,/,-3
CN(C)C(=O)C[C@H]1C=C[C@H](NC(=O)Nc2cccc(F)c2)[C@H](CO)O1,/,/,/,/,/,0
O=C(CSc1nnc(-c2cccc(F)c2)o1)N1CCCC1,8,-10,3,-1,3,44*
SMILES,SKN-1 block,Vif inh,NadD block,NR3A LBD binder,SMARCA2 act,esBAF inh
O=C(Cn1cnc2c(nnn2Cc2ccccc2)c1=O)c1ccccc1,0,-20,-2,12*,-2,6
CCn1cnc2sc(-c3ccccc3)cc2c1=O,21,-1,4,-2,3,49*
COc1ccc(NC(=O)Nc2ccc3c(c2)C(=O)N([C@H](C)CO)C[C@H](C)[C@@H](CN(C)C(=O)Nc2cccc4ccccc24)O3)cc1,/,/,/,/,/,5
Cc1noc(C)c1NC(=O)Nc1ccc2c(c1)C(=O)N([C@H](C)CO)C[C@H](C)[C@@H](CN(C)C(=O)NC(C)C)OCCCC[C@H](C)O2,/,/,/,/,/,0
C[C@H]1CN([C@@H](C)CO)C(=O)c2cc(C3=CCCC3)cnc2O[C@H]1CN(C)C(=O)CN(C)C,/,/,/,/,/,-10
Cc1cccn2c(=O)c3cc(S(=O)(=O)c4ccccc4)c(=N)n(Cc4cccnc4)c3nc12,10,-4,17,-2,0,7
COc1cc(OC)cc(C(=O)NCCn2ccc3ccccc32)c1,2,-10,4,-1,-2,13
Cc1noc(C)c1S(=O)(=O)Nc1cccc2c1O[C@@H](CN(C)S(=O)(=O)c1cccs1)[C@@H](C)CN([C@@H](C)CO)C2=O,/,/,/,/,/,-5
COCC(=O)Nc1ccc2c(c1)C(=O)N(C)C[C@H](OC)[C@@H](C)CN(CCC(F)(F)F)[C@@H](C)CO2,/,/,/,/,/,-3
C[C@@H]1CN([C@H](C)CO)S(=O)(=O)c2ccc(C#CC3(O)CCCC3)cc2O[C@@H]1CN(C)C(=O)c1ccccc1,/,/,/,/,/,8
Cc1ccc(S(=O)(=O)Nc2ccc3c(c2)CC(=O)N([C@@H](C)CO)C[C@H](C)[C@H](CN(C)S(=O)(=O)c2cn(C)cn2)O3)cc1,/,/,/,/,/,5
Clc1ccc(-c2nc3ccc(Br)cn3c2Cc2cccc(Cl)c2)cc1,1,/,23,/,3,?
Cc1ccccc1-c1nnc(SCC#N)o1,-10,0,-6,0,0,/
O=C(C[C@H]1CC[C@H](NS(=O)(=O)c2ccc(F)cc2)[C@H](CO)O1)N1CCC(Cc2ccccc2)CC1,/,/,/,/,/,-4
Cc1cc(C(=O)Nc2cccc3c2O[C@@H](CN(C)C)[C@@H](C)CN([C@H](C)CO)C3=O)n(C)n1,/,/,/,/,/,-1
CCCOc1cccc(-c2cc(C(=O)NNC(=S)NCC)c3ccccc3n2)c1,0,-8,2,14*,-1,/
COc1cc(/C=N/Nc2snc(SC)c2C#N)ccc1O,-1,/,-2,20*,-2,60*
Cc1ccc(C)c(OCc2cc(C(=O)N3CCN(C4CCCCC4)CC3)no2)c1,8,?,0,/,2,1
C/C(=N\NC(=O)c1ccc(O)cc1)c1ccc2c(c1)Nc1ccccc1S2,14,0,9,21*,-4,21
CCOc1ccc(CCNC(=O)c2cc([N+](=O)[O-])ccc2N2CCOCC2)cc1OCC,7,/,1,6,7.9*,/
Cc1cccc(C(=O)NNS(=O)(=O)c2ccc(F)cc2)c1,19,3,-2,-1,-3,42*
